Binding signal data for one sequence are collected here from paper PMC7862700, “An all-to-all approach to the identification of sequence-specific readers for epigenetic DNA modifications on cytosine”.

Test in all cases: DAPPL (digital affinity profiling via proximity ligation, sequencing); 10 mM Tris-HCl pH 7.5, 50 mM NaCl, 1 mM DTT, 4% glycerol, room temperature, 30 min; GST-TFs on glutathione beads, 16-mer random dsDNA library, 0.1% formaldehyde crosslink after washing; high values mean tight binding
One experiment addresses T1, FLI1 (Homo sapiens, UniProt Q01543 1-452).
T1 sequence: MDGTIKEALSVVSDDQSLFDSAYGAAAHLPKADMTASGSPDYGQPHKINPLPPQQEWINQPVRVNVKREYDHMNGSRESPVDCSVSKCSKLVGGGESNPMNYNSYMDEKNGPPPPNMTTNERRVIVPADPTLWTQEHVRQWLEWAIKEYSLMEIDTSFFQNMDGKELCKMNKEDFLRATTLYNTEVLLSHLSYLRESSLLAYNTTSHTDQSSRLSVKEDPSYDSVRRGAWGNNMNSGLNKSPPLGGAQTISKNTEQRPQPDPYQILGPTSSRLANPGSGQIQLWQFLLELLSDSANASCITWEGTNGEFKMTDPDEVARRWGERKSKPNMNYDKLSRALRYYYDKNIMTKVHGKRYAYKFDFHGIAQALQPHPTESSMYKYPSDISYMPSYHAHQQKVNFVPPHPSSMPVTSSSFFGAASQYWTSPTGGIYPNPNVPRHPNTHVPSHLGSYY
Conditions: protein: recombinant; tags: N-terminal GST; dsDNA, one strand shown. A digest of the protocol:
(§1)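 Yeast served to express human transcription factors as GST fusions, which were then captured on glutathione beads and labelled with DNA barcodes. Pooled with a tag-only sample, they were incubated with 200 nmole of a 16-mer random double-stranded DNA library for 30 min at room temperature in Tris/NaCl/DTT/glycerol buffer, washed, crosslinked with 0.1% formaldehyde, ligated by proximity, amplified by PCR and sequenced. Dividing each hexamer's read frequency for a factor by its frequency for the tag-only sample gives the binding signal.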

For a further experiment, the target named is T2, ELK1 (Homo sapiens, UniProt P19419 1-428).
T2 sequence: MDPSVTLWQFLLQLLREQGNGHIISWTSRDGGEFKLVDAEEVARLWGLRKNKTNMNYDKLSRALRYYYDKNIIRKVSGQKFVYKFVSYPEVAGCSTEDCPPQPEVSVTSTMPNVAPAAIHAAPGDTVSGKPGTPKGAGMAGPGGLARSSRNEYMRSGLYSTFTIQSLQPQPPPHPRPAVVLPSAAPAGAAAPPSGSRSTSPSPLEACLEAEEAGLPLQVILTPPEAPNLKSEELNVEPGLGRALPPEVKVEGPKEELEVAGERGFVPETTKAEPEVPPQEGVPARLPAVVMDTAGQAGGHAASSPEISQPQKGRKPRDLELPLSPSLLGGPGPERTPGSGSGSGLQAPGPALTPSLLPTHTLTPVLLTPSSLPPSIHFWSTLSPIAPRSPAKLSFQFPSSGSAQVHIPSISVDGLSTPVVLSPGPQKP
Conditions: protein: recombinant; tags: N-terminal GST; dsDNA, one strand shown. A digest of the protocol:
as §1

Another experiment has as its target T3, GABPA (Homo sapiens, UniProt Q06546 1-454).
T3 sequence: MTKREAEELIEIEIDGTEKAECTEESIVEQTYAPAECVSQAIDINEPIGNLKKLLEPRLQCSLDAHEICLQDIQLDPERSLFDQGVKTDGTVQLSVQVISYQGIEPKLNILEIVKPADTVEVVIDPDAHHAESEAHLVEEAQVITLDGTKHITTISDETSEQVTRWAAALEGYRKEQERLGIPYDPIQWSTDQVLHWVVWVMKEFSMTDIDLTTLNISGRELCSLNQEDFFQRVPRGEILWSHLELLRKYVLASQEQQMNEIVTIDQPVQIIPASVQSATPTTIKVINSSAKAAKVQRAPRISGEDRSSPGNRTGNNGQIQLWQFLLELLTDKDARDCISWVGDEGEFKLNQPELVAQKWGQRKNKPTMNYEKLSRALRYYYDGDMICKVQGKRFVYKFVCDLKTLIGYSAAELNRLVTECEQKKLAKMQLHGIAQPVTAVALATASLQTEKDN
Conditions: protein: recombinant; tags: N-terminal GST; dsDNA, one strand shown. In short, it runs like this: as §1

The target of a further experiment is T4, ERG (Homo sapiens, UniProt P11308 1-479).
T4 sequence: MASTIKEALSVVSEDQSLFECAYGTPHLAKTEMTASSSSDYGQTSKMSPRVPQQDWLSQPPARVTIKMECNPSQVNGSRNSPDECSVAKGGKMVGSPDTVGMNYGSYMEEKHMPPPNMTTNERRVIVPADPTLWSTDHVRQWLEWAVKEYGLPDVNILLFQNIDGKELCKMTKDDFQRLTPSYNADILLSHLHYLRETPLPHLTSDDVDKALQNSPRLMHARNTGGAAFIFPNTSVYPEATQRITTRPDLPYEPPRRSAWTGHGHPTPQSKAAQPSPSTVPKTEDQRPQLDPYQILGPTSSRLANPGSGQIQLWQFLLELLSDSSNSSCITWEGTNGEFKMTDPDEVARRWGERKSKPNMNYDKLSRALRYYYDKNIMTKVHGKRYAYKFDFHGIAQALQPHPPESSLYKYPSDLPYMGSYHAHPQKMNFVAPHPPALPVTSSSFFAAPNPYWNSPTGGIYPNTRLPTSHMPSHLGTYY
The note with it: protein: recombinant; tags: N-terminal GST; dsDNA, one strand shown. In short, it runs like this:
as §1

A further experiment deals with ELF1 (Homo sapiens, UniProt P32519 1-619). The note with it: protein: recombinant; tags: N-terminal GST; dsDNA, one strand shown. A digest of the protocol:
as §1

For a further experiment, the target named is T5, EHF (Homo sapiens, UniProt Q9NZC4 1-300).
T5 sequence: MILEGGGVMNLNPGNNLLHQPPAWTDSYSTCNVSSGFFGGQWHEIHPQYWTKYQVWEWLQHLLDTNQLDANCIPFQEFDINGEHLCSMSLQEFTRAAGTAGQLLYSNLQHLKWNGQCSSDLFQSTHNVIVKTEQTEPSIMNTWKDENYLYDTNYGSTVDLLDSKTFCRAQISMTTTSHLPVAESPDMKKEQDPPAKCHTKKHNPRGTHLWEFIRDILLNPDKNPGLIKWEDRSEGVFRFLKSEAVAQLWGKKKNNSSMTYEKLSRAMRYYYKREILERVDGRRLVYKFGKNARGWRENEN
Conditions: protein: recombinant; tags: N-terminal GST; dsDNA, one strand shown. A digest of the protocol: as §1

A further experiment concerns the target SPI1 (Homo sapiens, UniProt P17947 1-270). Conditions: protein: recombinant; tags: N-terminal GST; dsDNA, one strand shown. A digest of the protocol: as §1
Another experiment deals with SPIB (Homo sapiens, UniProt Q01892 1-262). The note with it: protein: recombinant; tags: N-terminal GST; dsDNA, one strand shown. In short, it runs like this: as §1
A further experiment has as its target T6, ELK3 (Homo sapiens, UniProt P41970 1-407).
T6 sequence: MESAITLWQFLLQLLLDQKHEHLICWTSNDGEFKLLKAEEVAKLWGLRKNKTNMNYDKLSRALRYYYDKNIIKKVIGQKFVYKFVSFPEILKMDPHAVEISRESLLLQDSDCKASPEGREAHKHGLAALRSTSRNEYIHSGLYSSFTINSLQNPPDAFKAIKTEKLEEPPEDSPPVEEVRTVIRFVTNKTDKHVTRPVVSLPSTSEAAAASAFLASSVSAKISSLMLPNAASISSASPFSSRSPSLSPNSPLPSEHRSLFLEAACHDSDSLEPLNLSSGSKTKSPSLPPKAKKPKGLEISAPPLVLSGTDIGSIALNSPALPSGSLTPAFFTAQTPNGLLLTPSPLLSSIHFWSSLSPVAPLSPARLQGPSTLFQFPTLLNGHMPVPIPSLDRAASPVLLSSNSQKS
Conditions: protein: recombinant; tags: N-terminal GST; dsDNA, one strand shown. A digest of the protocol: as §1

Another experiment has as its target T7, FEV (Homo sapiens, UniProt Q99581 1-238).
T7 sequence: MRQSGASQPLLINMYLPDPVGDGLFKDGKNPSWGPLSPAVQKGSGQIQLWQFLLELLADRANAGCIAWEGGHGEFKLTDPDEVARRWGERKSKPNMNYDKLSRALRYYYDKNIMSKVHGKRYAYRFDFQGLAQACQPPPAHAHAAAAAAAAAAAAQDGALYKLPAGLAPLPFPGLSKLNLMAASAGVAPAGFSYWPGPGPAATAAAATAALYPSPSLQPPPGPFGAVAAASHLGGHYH
The note with it: protein: recombinant; tags: N-terminal GST; dsDNA, one strand shown. A digest of the protocol: as §1

The target in another experiment is ETV5 (Homo sapiens, UniProt P41161 1-510). Conditions: protein: recombinant; tags: N-terminal GST; dsDNA, one strand shown. A digest of the protocol:
as §1

The target of the next experiment is HSF1 (Homo sapiens, UniProt Q00613 1-529). Conditions: protein: recombinant; tags: N-terminal GST; chain copies: 3; dsDNA, one strand shown. A digest of the protocol:
as §1

For another experiment, the target named is T8, SPIC (Homo sapiens, UniProt Q8N5J4 1-248).
T8 sequence: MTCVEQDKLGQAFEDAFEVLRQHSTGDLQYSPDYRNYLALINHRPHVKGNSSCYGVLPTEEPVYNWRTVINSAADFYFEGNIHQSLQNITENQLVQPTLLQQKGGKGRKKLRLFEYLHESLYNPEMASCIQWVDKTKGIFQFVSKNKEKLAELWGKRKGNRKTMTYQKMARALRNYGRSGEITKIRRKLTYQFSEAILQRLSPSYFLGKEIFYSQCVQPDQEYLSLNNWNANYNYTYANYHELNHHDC
The note with it: protein: recombinant; tags: N-terminal GST; dsDNA, one strand shown. A digest of the protocol:
as §1

In a further experiment the target is ELF4 (Homo sapiens, UniProt Q99607 1-663). Conditions: protein: recombinant; tags: N-terminal GST; dsDNA, one strand shown. In short, it runs like this: as §1
The next experiment deals with T9, ELK4 (Homo sapiens, UniProt P28324-2 1-405).
T9 sequence: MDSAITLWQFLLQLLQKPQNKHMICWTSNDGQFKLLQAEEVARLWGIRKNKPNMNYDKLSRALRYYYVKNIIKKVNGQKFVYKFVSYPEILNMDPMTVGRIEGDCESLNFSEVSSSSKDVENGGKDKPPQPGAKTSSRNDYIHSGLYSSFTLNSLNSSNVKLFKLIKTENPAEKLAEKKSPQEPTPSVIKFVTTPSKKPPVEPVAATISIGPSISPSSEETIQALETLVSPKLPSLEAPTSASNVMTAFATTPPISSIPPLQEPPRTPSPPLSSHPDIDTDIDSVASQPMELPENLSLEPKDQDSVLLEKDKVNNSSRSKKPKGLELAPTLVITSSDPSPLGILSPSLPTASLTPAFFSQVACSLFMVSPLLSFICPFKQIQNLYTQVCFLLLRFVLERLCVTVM
Conditions: protein: recombinant; tags: N-terminal GST; dsDNA, one strand shown. A digest of the protocol: as §1

The target of a further experiment is T10, ETV2 (Homo sapiens, UniProt O00321 1-342).
T10 sequence: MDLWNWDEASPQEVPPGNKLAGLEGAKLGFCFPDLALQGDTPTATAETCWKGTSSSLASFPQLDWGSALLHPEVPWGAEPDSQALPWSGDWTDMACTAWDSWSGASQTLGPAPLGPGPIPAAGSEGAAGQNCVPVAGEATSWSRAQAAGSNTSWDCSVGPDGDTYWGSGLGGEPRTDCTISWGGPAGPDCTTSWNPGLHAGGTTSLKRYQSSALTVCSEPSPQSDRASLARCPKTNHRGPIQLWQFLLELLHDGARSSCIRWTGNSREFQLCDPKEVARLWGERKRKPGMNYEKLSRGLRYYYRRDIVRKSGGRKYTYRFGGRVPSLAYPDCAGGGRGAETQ
Conditions: protein: recombinant; tags: N-terminal GST; dsDNA, one strand shown. In short, it runs like this: as §1

The target of a further experiment is T11, ELF3 (Homo sapiens, UniProt P78545 1-371).
T11 sequence: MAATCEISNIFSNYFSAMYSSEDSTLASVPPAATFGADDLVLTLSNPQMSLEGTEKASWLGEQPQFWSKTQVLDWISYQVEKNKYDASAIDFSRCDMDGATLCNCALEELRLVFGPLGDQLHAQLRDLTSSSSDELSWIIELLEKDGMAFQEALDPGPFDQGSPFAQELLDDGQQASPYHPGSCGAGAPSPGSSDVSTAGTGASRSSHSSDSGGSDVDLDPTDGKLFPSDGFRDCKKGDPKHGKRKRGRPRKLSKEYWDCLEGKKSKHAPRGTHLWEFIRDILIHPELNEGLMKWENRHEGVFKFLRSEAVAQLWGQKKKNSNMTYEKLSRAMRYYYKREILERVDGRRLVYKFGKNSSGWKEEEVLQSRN
The note with it: protein: recombinant; tags: N-terminal GST; dsDNA, one strand shown. A digest of the protocol:
as §1

The next experiment addresses CRX (Homo sapiens, UniProt O43186 1-299). Conditions: protein: recombinant; tags: N-terminal GST; dsDNA, one strand shown. In short, it runs like this: as §1
In another experiment the target is ETV1 (Homo sapiens, UniProt P50549 1-477). The note with it: protein: recombinant; tags: N-terminal GST; dsDNA, one strand shown. A digest of the protocol: as §1
ETV1, sequence (P50549 whole entry): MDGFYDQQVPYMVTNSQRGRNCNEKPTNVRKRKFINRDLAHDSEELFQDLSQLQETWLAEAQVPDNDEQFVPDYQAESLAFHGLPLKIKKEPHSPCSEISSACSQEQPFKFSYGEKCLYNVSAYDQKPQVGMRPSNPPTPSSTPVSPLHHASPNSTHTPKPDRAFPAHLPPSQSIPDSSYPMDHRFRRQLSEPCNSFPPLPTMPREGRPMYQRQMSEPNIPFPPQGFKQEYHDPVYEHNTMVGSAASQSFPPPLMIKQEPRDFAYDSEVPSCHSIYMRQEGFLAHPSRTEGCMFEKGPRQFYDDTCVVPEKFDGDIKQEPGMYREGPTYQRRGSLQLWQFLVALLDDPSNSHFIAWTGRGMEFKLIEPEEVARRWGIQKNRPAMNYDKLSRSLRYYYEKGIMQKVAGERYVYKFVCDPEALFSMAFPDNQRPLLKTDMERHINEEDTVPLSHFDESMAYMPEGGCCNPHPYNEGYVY

ETV5, sequence (P41161 whole entry): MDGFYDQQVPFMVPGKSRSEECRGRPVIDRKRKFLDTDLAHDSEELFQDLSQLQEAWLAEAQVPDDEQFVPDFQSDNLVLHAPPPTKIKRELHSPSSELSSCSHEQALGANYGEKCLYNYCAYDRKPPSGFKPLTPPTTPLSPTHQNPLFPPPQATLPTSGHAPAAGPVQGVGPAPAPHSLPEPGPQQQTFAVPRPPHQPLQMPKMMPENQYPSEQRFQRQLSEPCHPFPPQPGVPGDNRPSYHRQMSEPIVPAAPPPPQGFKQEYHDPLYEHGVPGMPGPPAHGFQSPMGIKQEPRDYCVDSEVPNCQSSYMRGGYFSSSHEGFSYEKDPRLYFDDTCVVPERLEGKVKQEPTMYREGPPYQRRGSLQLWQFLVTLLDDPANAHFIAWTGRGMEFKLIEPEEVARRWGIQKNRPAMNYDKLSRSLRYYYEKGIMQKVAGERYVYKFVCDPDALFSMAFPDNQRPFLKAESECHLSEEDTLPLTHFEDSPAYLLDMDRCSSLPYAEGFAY
CRX, sequence (O43186 whole entry): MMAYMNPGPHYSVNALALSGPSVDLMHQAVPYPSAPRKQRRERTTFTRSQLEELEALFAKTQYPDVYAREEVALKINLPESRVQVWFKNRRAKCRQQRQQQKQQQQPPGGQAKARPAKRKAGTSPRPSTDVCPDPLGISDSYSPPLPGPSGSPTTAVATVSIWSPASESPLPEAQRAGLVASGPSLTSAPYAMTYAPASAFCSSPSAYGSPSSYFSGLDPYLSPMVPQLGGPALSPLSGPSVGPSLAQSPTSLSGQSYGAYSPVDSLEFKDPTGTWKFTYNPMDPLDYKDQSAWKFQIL
ELF1, sequence (P32519 whole entry): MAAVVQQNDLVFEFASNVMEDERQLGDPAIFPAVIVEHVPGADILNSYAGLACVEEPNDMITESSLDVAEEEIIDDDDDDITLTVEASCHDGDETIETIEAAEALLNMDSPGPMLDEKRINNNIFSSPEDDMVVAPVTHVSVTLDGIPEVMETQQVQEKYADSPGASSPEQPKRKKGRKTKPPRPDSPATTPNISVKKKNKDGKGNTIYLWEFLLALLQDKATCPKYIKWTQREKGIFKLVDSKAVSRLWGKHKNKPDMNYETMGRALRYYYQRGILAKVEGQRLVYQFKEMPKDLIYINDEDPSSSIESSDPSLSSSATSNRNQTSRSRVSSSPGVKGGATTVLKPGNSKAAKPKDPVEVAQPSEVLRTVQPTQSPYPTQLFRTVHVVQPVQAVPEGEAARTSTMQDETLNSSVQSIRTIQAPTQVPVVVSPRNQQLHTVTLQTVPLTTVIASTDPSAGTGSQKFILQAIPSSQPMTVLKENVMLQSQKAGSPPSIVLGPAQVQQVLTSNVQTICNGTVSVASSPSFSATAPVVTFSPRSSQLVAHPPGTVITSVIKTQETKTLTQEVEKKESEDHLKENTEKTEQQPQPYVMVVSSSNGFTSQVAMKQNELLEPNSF
SPIB, sequence (Q01892 whole entry): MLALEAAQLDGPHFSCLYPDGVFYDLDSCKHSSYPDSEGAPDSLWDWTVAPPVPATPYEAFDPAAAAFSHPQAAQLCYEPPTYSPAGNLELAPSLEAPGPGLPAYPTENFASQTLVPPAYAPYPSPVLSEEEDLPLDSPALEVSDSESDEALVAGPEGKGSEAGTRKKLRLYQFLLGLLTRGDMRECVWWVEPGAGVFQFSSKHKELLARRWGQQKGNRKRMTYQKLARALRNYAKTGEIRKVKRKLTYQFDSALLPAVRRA
HSF1, sequence (Q00613 whole entry): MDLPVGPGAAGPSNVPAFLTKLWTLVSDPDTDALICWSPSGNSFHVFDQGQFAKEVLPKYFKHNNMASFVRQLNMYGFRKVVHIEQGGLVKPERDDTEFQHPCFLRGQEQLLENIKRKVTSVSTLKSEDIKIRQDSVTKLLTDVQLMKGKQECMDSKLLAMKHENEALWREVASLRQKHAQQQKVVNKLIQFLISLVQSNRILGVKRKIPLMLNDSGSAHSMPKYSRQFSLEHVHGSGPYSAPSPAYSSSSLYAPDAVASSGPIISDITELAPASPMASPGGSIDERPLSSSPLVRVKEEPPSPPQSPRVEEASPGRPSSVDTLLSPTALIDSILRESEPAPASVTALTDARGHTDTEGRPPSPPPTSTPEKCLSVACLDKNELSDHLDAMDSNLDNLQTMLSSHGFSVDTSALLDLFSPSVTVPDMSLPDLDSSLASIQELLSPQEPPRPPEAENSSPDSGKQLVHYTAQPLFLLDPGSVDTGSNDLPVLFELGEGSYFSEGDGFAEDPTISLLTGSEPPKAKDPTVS
ELF4, sequence (Q99607 whole entry): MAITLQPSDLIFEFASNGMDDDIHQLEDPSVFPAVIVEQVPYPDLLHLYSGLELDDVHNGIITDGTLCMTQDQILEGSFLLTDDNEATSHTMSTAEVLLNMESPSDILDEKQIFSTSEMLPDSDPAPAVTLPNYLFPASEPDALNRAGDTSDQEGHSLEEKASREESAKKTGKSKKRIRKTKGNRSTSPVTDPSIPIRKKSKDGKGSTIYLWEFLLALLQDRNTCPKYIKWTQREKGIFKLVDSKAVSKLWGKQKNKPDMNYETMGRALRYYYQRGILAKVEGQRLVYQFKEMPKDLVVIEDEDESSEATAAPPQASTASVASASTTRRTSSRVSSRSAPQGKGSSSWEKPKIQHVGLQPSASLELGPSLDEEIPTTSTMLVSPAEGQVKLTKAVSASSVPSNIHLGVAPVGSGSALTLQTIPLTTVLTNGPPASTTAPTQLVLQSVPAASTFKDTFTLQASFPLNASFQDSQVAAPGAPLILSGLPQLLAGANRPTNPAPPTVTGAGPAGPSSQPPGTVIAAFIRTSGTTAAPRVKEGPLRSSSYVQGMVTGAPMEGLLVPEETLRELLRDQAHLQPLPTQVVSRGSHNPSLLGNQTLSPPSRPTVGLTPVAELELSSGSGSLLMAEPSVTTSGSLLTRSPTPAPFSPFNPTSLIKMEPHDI

For TTCGAG, the binding signal with FLI1 is 1.18 fold enrichment (6-mer frequency, TF over GST control); with ELK1, 1.23 fold enrichment (6-mer frequency, TF over GST control); with GABPA, 1.31 fold enrichment (6-mer frequency, TF over GST control); with ERG, 1.14 fold enrichment (6-mer frequency, TF over GST control); with ELF1, 1.25 fold enrichment (6-mer frequency, TF over GST control); with EHF, 1.19 fold enrichment (6-mer frequency, TF over GST control). Moreover, the binding signal in the experiment with SPI1 is 1.21 fold enrichment (6-mer frequency, TF over GST control); with SPIB, 1.31 fold enrichment (6-mer frequency, TF over GST control); with ELK3, 1.3 fold enrichment (6-mer frequency, TF over GST control); with FEV, 1.21 fold enrichment (6-mer frequency, TF over GST control); with ETV5 it was 1.28 fold enrichment (6-mer frequency, TF over GST control); with HSF1, 4.43 fold enrichment (6-mer frequency, TF over GST control). Also, the binding signal is 1.13 fold enrichment (6-mer frequency, TF over GST control) with SPIC; 1.29 fold enrichment (6-mer frequency, TF over GST control) with ELF4; 1.26 fold enrichment (6-mer frequency, TF over GST control) with ELK4; 1.14 fold enrichment (6-mer frequency, TF over GST control) with ETV2; 1.25 fold enrichment (6-mer frequency, TF over GST control) in the experiment with ELF3; 1.96 fold enrichment (6-mer frequency, TF over GST control) with CRX. In the experiment with ETV1, the binding signal is 1.37 fold enrichment (6-mer frequency, TF over GST control).
